Laboratory results reported in PubChem BioAssay (EPA / NIEHS).
Inconclusive results are not listed. The source made the active and inactive calls. How the source made its calls: active means hit-call score of the fitted dose curve at least 0.9, where 1 is the maximum; inconclusive means response in the unintended direction; inactive means score below 0.9.

Key:
Caspase-3 (Homo sapiens) = Caspase-3 (Homo sapiens) (UniProt P42574); assay: NVS_ENZ_hCASP3: NovaScreen (NVS) Enzymatic Assay for human Caspase 3 (CASP3) (AID 2283139)
Sequence of Caspase-3 (Homo sapiens) (P42574 whole entry, looked up): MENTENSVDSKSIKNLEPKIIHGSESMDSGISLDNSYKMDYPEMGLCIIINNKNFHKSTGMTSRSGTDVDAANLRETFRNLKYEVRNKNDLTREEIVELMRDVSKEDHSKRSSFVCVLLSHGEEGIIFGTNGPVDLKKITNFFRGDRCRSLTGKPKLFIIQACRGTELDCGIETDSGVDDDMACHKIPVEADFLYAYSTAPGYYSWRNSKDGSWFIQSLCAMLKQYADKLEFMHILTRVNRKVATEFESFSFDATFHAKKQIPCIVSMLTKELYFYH
Outline: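 Single-concentration screening at 25 uM in duplicate, with concentration-response follow-up to a 50 uM maximum for chemicals passing the threshold. Caspase-3 (human, E. coli-expressed) activity was read as substrate fluorescence after 1 h, with loss of signal relative to DMSO.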

[1] = molecular target: human Aurora Kinase A - serine/threonine-protein Kinase 6 (AurA), AURKA (gene 6790) (UniProt O14965); assay: NVS_ENZ_hAurA: NovaScreen (NVS) Enzymatic Assay for human Aurora Kinase A - serine/threonine-protein Kinase 6 (AurA) (AID 2283142)
Sequence of human Aurora Kinase A - serine/threonine-protein Kinase 6 (AurA), AURKA (gene 6790) (O14965 whole entry, looked up): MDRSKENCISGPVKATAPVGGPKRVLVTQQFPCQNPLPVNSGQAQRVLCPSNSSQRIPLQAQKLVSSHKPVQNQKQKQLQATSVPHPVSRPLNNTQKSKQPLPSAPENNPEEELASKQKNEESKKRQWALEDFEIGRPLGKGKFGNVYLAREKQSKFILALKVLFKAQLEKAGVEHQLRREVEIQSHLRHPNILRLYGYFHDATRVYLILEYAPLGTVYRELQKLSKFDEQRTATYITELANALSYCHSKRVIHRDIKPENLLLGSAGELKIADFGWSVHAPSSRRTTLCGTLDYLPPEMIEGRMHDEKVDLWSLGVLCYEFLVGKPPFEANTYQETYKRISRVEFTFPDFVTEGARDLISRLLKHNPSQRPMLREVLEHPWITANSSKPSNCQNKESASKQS
Outline: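 Recombinant human AurA activity read by fluorescence after mobility-shift separation of product from substrate; 1 hour incubation. Chemicals first run in duplicate at 25 uM, then concentration series to 50 uM if over threshold; fitted relative to DMSO.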

[2] = molecular target: human Casein Kinase 1-delta (CK1D), CSNK1D (gene 1453) (UniProt P48730); assay: NVS_ENZ_hCK1D: NovaScreen (NVS) Enzymatic Assay for human Casein Kinase 1-delta (CK1D) (AID 2283148)
Outline: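 Recombinant human CK1-delta, cell-free; fluorescent substrate with electrophoretic mobility-shift separation of product, read 1 h after dosing. Single 25 uM duplicate screen, then concentration-response up to 50 uM; loss of signal vs DMSO.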

[3] = molecular target: human Colony Stimulating Factor 1 Receptor (CSF1R), CSF1R (gene 1436) (UniProt P07333); assay: NVS_ENZ_hCSF1R: NovaScreen (NVS) Enzymatic Assay for human Colony Stimulating Factor 1 Receptor (CSF1R) (AID 2283150)
Sequence of human Colony Stimulating Factor 1 Receptor (CSF1R), CSF1R (gene 1436) (P07333 whole entry, looked up): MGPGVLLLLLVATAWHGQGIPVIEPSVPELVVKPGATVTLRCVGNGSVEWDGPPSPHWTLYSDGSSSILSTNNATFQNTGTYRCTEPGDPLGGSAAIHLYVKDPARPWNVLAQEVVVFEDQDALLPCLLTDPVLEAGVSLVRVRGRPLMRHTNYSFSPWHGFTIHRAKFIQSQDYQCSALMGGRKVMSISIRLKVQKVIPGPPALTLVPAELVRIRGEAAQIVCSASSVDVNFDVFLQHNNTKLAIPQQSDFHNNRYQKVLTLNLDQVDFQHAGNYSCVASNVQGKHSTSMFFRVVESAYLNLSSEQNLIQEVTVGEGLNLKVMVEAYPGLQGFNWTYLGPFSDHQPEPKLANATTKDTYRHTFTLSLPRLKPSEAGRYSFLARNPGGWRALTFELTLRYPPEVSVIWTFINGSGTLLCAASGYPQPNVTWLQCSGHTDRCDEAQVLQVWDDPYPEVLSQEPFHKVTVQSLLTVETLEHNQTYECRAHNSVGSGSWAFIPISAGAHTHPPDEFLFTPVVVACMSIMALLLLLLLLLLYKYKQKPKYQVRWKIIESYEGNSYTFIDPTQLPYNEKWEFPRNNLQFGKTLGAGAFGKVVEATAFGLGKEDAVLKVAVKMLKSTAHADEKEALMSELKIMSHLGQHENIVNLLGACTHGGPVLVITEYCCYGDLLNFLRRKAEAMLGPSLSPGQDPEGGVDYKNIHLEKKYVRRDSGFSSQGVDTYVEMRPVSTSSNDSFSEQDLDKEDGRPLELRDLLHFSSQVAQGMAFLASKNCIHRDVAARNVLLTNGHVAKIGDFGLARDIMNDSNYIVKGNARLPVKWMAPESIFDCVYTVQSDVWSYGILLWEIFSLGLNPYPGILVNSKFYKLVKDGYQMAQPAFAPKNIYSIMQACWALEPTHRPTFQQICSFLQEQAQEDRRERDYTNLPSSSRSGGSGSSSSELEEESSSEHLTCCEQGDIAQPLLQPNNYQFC
Outline: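 Compounds screened in duplicate at 25 uM, then concentration-response (top 50 uM) for those passing threshold such as 30% inhibition; recombinant CSF1R activity measured 1 h post-dosing via fluorescent substrate/product mobility-shift separation, loss of signal versus DMSO.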

[4] = molecular target: human Epidermal Growth Factor Receptor (EGFR), EGFR (gene 1956) (UniProt P00533); assay: NVS_ENZ_hEGFR: NovaScreen (NVS) Enzymatic Assay for human Epidermal Growth Factor Receptor (EGFR) (AID 2283151)
Outline: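 Cell-free kinase assay, fluorescence plus electrophoretic mobility shift separating substrate and product, read 1 hour after dosing; loss of signal vs DMSO. Duplicate screen at 25 uM, then concentration-response to 50 uM.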

[5] = molecular target: human Ephrin type-A Receptor 2 (EphA2), EPHA2 (gene 1969) (UniProt P29317); assay: NVS_ENZ_hEphA2: NovaScreen (NVS) Enzymatic Assay for human Ephrin type-A Receptor 2 (EphA2) (AID 2283155)
Outline: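 Enzyme activity of recombinant EphA2 read by fluorescence after mobility-shift separation, 1 h after dosing. Chemicals first tested at 25 uM (duplicate); those passing threshold run as concentration series, top 50 uM, single replicate, relative to DMSO.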

[6] = molecular target: human Fibroblast Growth Factor Receptor 1 (FGFR1), FGFR1 (gene 2260) (UniProt P11362); assay: NVS_ENZ_hFGFR1: NovaScreen (NVS) Enzymatic Assay for human Fibroblast Growth Factor Receptor 1 (FGFR1) (AID 2283159)
Sequence of human Fibroblast Growth Factor Receptor 1 (FGFR1), FGFR1 (gene 2260) (P11362 whole entry, looked up): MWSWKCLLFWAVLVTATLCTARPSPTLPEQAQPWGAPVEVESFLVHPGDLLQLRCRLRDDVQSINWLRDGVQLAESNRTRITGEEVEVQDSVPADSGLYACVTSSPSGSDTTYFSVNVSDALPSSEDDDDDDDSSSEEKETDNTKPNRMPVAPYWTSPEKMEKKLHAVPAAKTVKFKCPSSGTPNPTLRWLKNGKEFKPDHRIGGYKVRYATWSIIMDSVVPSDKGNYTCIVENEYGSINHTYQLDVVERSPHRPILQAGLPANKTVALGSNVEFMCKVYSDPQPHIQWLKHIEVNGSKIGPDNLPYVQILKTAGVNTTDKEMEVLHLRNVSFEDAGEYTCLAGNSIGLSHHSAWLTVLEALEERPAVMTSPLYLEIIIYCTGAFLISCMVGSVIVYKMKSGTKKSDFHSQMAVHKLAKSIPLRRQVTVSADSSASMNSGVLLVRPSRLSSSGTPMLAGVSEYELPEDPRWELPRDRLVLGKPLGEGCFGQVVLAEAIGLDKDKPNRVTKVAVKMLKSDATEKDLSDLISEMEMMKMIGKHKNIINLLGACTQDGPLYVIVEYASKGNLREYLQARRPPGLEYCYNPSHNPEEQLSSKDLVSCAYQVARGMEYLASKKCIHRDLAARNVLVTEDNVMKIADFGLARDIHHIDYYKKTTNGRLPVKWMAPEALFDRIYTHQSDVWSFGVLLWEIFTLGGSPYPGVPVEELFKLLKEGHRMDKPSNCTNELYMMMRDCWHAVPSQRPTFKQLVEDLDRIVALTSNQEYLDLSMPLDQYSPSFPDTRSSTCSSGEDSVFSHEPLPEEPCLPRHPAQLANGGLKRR
Outline: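 Cell-free recombinant kinase with fluorescent substrate, product separated by electrophoretic mobility shift; read 1 hour after dosing, loss of signal relative to DMSO. Initial screen in duplicate at 25 uM, actives followed in concentration series.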

[7] = molecular target: human FYN Proto-Oncogene, Src family Tyrosine Kinase (Fyn), FYN (gene 2534) (UniProt P06241); assay: NVS_ENZ_hFyn: NovaScreen (NVS) Enzymatic Assay for human FYN Proto-Oncogene, Src family Tyrosine Kinase (Fyn) (AID 2283161)
Outline: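 Cell-free kinase activity read by fluorescence after mobility-shift separation of substrate and product, 1 h post-dose. Initial single concentration 25 uM in duplicate, then concentration-response follow-up; DMSO baseline.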

[8] = molecular target: Protein deacetylase HDAC6 (Homo sapiens) (UniProt Q9UBN7); assay: NVS_ENZ_hHDAC6: NovaScreen (NVS) Enzymatic Assay for human Histone Deacetylase 6 (HDAC6) (AID 2283164)
Outline: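 Concentration-response runs up to 50 uM followed a duplicate 25 uM single-point screen. Deacetylase activity of recombinant human HDAC6 read by fluorescence after 1 h, with mobility-shift separation of substrate and product; DMSO as baseline.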

[9] = molecular target: Glycogen synthase kinase-3 beta (Homo sapiens) (UniProt P49841); assay: NVS_ENZ_hGSK3b: NovaScreen (NVS) Enzymatic Assay for human Glycogen Synthase Kinase-3 beta (GSK3b) (AID 2283165)
Sequence of Glycogen synthase kinase-3 beta (Homo sapiens) (P49841 whole entry, looked up): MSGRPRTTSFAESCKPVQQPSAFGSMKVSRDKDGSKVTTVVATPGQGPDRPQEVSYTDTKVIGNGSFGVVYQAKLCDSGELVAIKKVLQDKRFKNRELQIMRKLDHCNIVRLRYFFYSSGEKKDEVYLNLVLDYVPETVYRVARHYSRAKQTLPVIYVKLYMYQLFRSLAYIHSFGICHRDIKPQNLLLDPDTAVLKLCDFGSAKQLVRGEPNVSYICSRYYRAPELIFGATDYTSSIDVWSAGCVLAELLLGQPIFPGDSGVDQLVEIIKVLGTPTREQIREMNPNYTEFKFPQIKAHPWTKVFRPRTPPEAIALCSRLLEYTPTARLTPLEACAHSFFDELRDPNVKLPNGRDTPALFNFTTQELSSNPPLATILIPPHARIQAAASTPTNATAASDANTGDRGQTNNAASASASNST
Outline: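 Recombinant enzyme with specific fluorescent substrate, 1 h, product separated by electrophoretic mobility shift. Primary duplicate screen at 25 uM; actives (e.g. 30% inhibition) followed in singleton concentration-response to 50 uM. Signal loss fitted versus DMSO.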

[10] = molecular target: human IkappaB Kinase alpha (IKKa), CHUK (gene 1147) (UniProt O15111); assay: NVS_ENZ_hIKKa: NovaScreen (NVS) Enzymatic Assay for human IkappaB Kinase alpha (IKKa) (AID 2283167)
Outline: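 Compounds first run in duplicate at 25 uM, those meeting threshold (e.g. 30% inhibition) retested to maximum 50 uM. Enzyme activity of recombinant IKKa measured by fluorescence with electrophoretic mobility shift separation, 1 hour post-dosing, DMSO baseline.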

[11] = molecular target: human Esterase Plasma (ES), BCHE (gene 590) (UniProt P06276); assay: NVS_ENZ_hES: NovaScreen (NVS) Enzymatic Assay for human Esterase Plasma (ES) (AID 2283157)
Sequence of human Esterase Plasma (ES), BCHE (gene 590) (P06276 whole entry, looked up): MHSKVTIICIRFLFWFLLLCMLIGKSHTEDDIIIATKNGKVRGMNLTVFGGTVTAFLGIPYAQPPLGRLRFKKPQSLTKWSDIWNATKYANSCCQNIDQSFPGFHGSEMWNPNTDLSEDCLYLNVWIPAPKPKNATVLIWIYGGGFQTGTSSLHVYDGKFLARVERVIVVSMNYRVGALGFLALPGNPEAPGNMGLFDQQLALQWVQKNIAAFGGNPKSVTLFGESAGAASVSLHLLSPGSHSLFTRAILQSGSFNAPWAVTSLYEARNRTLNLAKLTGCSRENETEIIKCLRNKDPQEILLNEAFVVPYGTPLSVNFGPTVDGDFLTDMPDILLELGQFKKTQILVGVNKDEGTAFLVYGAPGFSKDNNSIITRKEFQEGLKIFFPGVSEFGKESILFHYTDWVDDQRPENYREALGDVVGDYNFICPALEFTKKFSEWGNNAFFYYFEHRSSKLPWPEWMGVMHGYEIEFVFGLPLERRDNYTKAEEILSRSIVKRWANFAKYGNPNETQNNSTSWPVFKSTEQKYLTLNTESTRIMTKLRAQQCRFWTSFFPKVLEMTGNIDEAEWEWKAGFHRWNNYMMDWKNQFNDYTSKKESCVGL
Outline: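 Primary single-concentration screen at 25 uM in duplicate, then concentration-response to a 50 uM top dose. Human plasma esterase activity detected colorimetrically after 0.25 h incubation, with DMSO as baseline.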

[12] = molecular target: human Beta-secretase (BACE), BACE1 (gene 23621) (UniProt P56817); assay: NVS_ENZ_hBACE: NovaScreen (NVS) Enzymatic Assay for human Beta-secretase (BACE) (AID 2283140);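 further: hits are inhibitors that reduce fluorescent substrate signal versus DMSO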
Sequence of human Beta-secretase (BACE), BACE1 (gene 23621) (P56817 whole entry, looked up): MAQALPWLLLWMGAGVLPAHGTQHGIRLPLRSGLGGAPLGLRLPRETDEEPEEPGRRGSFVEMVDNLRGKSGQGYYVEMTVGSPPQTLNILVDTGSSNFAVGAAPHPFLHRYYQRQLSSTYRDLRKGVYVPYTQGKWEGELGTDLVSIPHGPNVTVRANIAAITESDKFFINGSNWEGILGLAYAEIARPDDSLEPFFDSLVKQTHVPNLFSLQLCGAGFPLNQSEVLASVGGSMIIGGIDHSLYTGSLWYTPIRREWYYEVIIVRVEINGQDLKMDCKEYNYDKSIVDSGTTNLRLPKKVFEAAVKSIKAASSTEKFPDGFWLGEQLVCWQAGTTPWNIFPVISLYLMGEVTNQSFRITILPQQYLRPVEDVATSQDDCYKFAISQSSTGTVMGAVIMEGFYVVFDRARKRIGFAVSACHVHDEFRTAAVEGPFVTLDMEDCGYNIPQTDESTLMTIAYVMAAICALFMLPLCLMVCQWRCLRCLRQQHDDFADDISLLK
Outline: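 Enzyme from SF9 cells was incubated 1 hour with compound and fluorogenic substrate, activity read by fluorescence. Single-concentration duplicates at 25 uM preceded concentration-response follow-up; fitting relative to DMSO baseline.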

[13] = molecular target: human Dual Specificity Protein Phosphatase 3 (DUSP3), DUSP3 (gene 1845) (UniProt P51452); assay: NVS_ENZ_hDUSP3: NovaScreen (NVS) Enzymatic Assay for human Dual Specificity Protein Phosphatase 3 (DUSP3) (AID 2283152);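 further: phosphatase activity of recombinant human DUSP3 on a fluorogenic substrate without cells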
Sequence of human Dual Specificity Protein Phosphatase 3 (DUSP3), DUSP3 (gene 1845) (P51452 whole entry, looked up): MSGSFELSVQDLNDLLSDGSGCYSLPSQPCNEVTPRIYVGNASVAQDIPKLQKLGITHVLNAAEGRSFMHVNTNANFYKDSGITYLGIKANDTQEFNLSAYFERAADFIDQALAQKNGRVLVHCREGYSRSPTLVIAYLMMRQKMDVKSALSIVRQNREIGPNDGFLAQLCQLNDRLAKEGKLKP
Outline: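 Cell-free fluorescence-intensity enzyme activity assay with recombinant protein and substrate; loss of signal fitted relative to DMSO baseline. Primary screen in duplicate at 25 uM, actives then run in concentration series; measured 0 h after dosing.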

[14] = molecular target: human Elastase, ELANE (gene 1991) (UniProt P08246); assay: NVS_ENZ_hElastase: NovaScreen (NVS) Enzymatic Assay for human Elastase (AID 2283153)
Sequence of human Elastase, ELANE (gene 1991) (P08246 whole entry, looked up): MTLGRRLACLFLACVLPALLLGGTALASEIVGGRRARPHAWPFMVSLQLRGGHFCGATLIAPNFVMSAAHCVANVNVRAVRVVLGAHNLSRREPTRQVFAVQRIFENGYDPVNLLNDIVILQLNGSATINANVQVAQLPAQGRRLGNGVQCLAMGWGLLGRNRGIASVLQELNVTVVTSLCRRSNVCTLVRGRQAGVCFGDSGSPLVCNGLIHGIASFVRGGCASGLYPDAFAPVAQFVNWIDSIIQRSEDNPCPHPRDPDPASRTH
Outline: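 Concentration-response to 50 uM max, run singly for chemicals passing a threshold (e.g., 30% inhibition) in a duplicate 25 uM single-point screen. Neutrophil-derived human elastase, absorbance read-out of enzyme activity at 1.5 h; DMSO baseline.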

[15] = molecular target: Histone deacetylase 3 (Homo sapiens) (UniProt O15379); assay: NVS_ENZ_hHDAC3: NovaScreen (NVS) Enzymatic Assay for human Histone Deacetylase 3 (HDAC3) (AID 2283163)
Outline: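 Cell-free enzyme format: loss of fluorescent product after mobility-shift separation, 1 h incubation, recombinant human HDAC3. Single 25 uM duplicate screen first, then concentration series to a 50 uM top for hits; DMSO as baseline.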

[16] = molecular target: human Caspase 4 (CASP4), CASP4 (gene 837) (UniProt P49662); assay: NVS_ENZ_hCASP4: NovaScreen (NVS) Enzymatic Assay for human Caspase 4 (CASP4) (AID 2283143)
Sequence of human Caspase 4 (CASP4), CASP4 (gene 837) (P49662 whole entry, looked up): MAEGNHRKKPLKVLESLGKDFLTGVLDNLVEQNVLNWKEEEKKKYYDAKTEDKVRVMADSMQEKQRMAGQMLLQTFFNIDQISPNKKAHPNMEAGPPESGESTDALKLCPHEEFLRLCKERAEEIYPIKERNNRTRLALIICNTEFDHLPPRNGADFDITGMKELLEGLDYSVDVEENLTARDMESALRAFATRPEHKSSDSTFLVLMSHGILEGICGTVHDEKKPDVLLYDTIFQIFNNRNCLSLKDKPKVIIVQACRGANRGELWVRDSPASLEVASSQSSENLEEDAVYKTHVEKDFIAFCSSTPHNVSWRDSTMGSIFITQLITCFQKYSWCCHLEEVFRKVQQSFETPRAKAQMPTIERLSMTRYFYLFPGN
Outline: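 Compounds were first tested in duplicate at 25 uM, and hits were titrated singly to a 50 uM maximum. Recombinant protease from E. coli was read by fluorescence 2 h post-dose, and activity loss was fitted against the DMSO baseline.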

[17] = molecular target: human Caspase 8 (CASP8), CASP8 (gene 841) (UniProt Q14790); assay: NVS_ENZ_hCASP8: NovaScreen (NVS) Enzymatic Assay for human Caspase 8 (CASP8) (AID 2283146)
Outline: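 The primary screen tested compounds in duplicate at a single 25 uM concentration, with actives followed up in concentration series. Activity of recombinant (E. coli) protease was measured by fluorescence 1 h post-dose, as signal loss against DMSO.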

For `CCCSC(=O)N(CCC)CCC`, the outcome (Caspase-3 (Homo sapiens)) was “inactive”.

For `CCN(CC)N=O`, the outcome [1] was “inactive”, the outcome [2] was “inactive” and the outcome [3] was “inactive”. The outcome [4] was “inactive”, the outcome [5] was “inactive” and the outcome [6] was “inactive”. For the same molecule, the outcome [7] was “inactive”, the outcome [8] was “inactive” and the outcome [9] was “inactive”. For the same molecule, the outcome [10] was “inactive”.

With `CC(C)(C)C(O)(CCc1ccc(Cl)cc1)Cn1cncn1` (stereo not given) the outcome [1] was “inactive”, the outcome [4] was “inactive” and the AC50 [11] was 22.7 µM (active).

With `Cc1ccc(N)c(N)c1` the outcome [12] was “inactive”.

`Nc1ccc(Cl)cc1N` was tested, and the AC50 (Caspase-3 (Homo sapiens)) was 4.4 µM (active), the AC50 [12] was 2.52 µM (active) and the AC50 [13] was 6.31 µM (active). The outcome [14] was “inactive”, the outcome [11] was “inactive” and the outcome [15] was “inactive”.

For `C[C@]12C=CC3=C4CCC(=O)C=C4CC[C@H]3[C@@H]1CC[C@@H]2O`, the AC50 [1] was 35.3 µM (active) and the outcome [3] was “inactive”.

In the case of `Cc1ccc(N=C=O)cc1N=C=O`, the AC50 [12] is reported as 8.64 µM (active), the AC50 [16] is reported as 13.7 µM (active) and the AC50 [13] is reported as 12.6 µM (active). For the same molecule, the AC50 [14] was 8.38 µM (active).

For `CN(C)[C@@H]1C(=O)C(C(N)=O)=C(O)[C@@]2(O)C(=O)C3=C(O)c4c(O)cccc4[C@@](C)(O)[C@H]3C[C@@H]12`, the outcome [12] was “inactive”, the AC50 [13] was 7.39 µM (active) and the AC50 [14] was 18.5 µM (active). The outcome [11] was “inactive” and the AC50 [9] was 25 µM (active).

`Nc1ccc([N+](=O)[O-])cc1` was tested, and the outcome [1] was “inactive”, the outcome [17] was “inactive” and the outcome [3] was “inactive”.

For `Cc1cc(N=Nc2ccccc2C)ccc1N`, the AC50 [12] was 25 µM (active).

For `O=[N+]([O-])c1ccc(Oc2ccc(Cl)cc2Cl)cc1`, the outcome [12] was “inactive” and the outcome [14] was “inactive”.

With `Nc1ccc(N=Nc2ccccc2)cc1` the outcome [16] was “inactive”, the outcome [17] was “inactive” and the outcome [9] was “inactive”.

With `O=C(Oc1ccc(Br)cc1)N1CCN2CCC1CC2` the outcome [6] was “inactive” and the outcome [9] was “inactive”.

With `CN(C)c1ccc(C(=O)c2ccc(N(C)C)cc2)cc1` the outcome [9] was “inactive”.

With `C=CCc1ccc2c(c1)OCO2` the outcome [6] was “inactive”.
